Vaccinia mCherry: vaccinia inhibition (mCherry reporter); Vaccinia virus mCherry reporter infection, fluorescence; Potency, µM (series often up to 36.5 µM), for inactives: at the top dose activity change, negative = inhibition, usual class: inhibitors; 310,000 tested, 0.63% active; AID 720579; calls by dose curve; tested in A549 cells; also: potency is read from the fitted curve at half-maximal effect; nearly all actives have a fitted effect of over 35% in size
HCMV inh: blocks human cytomegalovirus replication; AID 1259415; HFF cells, HCMV-luciferase reporter, 72 h; stronger effect = lower value; activity change, negative = inhibition, % at 57.5 µM; 410,000 tested, 4.5% active; in the data active = activity change below about -60%; inconclusive = no clear call, values can overlap the other calls; inactive = above about -39%
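Luciferase read-out from HCMV-luciferase-infected HFFs (MOI 1 PFU/cell) 72 h post infection at 37C; compounds added after 16 h cell attachment; activity normalized between buffer-only basal and Salinomycin (10uM) inhibitor controls.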
HCV inhibitor: HCV inhibition; Huh7.5.1 HCVcc-Cre infection, luciferase reporter, 44 h; Potency, µM (doses to about 41.8 µM), for the others: at the top dose activity change, negative = inhibition, actives largely listed as inhibitors; 340,000 tested, 3.4% active; AID 651820; active = well fitted inhibition curve with a large enough effect; inconclusive = small, poorly fitted or top-dose-only effect, or another doubt; inactive = no such curve, though single readings can be large or run the other way; also: potency is read from the fitted curve at half-maximal effect
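Infectious HCVcc-Cre (~0.5 moi) was added to cells just after compound, with cells seeded 4 h earlier at 1,000 per well. Luciferase activity after 44 h culture reported infection; substrate was incubated 15 min at room temperature before reading.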
Vaccinia Venus: inhibitors of vaccinia virus (Venus reporter). Vaccinia virus Venus reporter expression, fluorescence. Potency, µM (doses to about 36.5 µM), without a hit: at the top dose activity change, negative = inhibition, most hits filed as inhibitors. 330,000 tested, 0.46% active. AID 720580; calls by dose curve; tested in A549 cells; also: potency is read from the fitted curve at half-maximal effect; nearly all actives have a fitted effect of over 30% in size
FMDV antiviral: blocks foot and mouth disease virus | FMDV antiviral cell-based qHTS | Potency, µM (top dose mostly 57.9 µM), for inactives: at the highest dose activity change, negative = inhibition, most hits filed as inhibitors | 410,000 tested, 1.2% active | AID 1159524; calls by dose curve; tested in HEK293T cells; also: read-out not given here; potency is read from the fitted curve at half-maximal effect; nearly all actives have a fitted effect of over 45% in size
An asterisk follows results filed as active. An excerpt weighted towards active compounds, which were near 7.3% of everything screened. % is scaled to controls: 0 for no effect and ±100 for the full control effect.

Screening CCOc1ccccc1NC(=O)c1cc2c(=O)[nH]c3ccccc3c2s1 returned Vaccinia mCherry -3%, HCMV inh 7, Vaccinia Venus 6% and FMDV antiviral -5%.
`O=C(C1CCCN(S(=O)(=O)c2ccc(Cl)cc2)C1)N(Cc1cccs1)C1CC1` (configuration not stated) gave Vaccinia mCherry -18%, HCMV inh -35, HCV inhibitor 10µM*, Vaccinia Venus -25% and FMDV antiviral inconclusive.
`CN(C)c1ccc(CN(Cc2ccco2)C(=O)COc2ccc(F)cc2)cc1` gave Vaccinia mCherry -16%, HCMV inh -26, Vaccinia Venus -13% and FMDV antiviral 0%.
`COc1ccc(-n2nc(C(=O)c3cccs3)cc(-c3nc4ccccc4[nH]3)c2=N)cc1` gave HCMV inh 160, HCV inhibitor 11µM* and FMDV antiviral 6%.
Screening Cc1ccc(/C=N/Nc2nncn2N)cc1 returned Vaccinia mCherry 10µM*, HCMV inh -18, HCV inhibitor 15%, Vaccinia Venus 10µM* and FMDV antiviral 13%.
For CC1CCN(S(=O)(=O)c2cc(C(=O)N3CCN(c4ccccc4)CC3)ccc2Br)CC1 the results were Vaccinia mCherry -26%, HCMV inh -76*, Vaccinia Venus inconclusive and FMDV antiviral -19%.
Cc1cccc(NC(=O)c2ccc(S(=O)(=O)N3CCC(C)CC3)cc2)n1 was read as Vaccinia mCherry inconclusive, HCMV inh -77*, HCV inhibitor inconclusive, Vaccinia Venus inconclusive and FMDV antiviral 32µM*.
CC(=C/c1ccccc1)/C=N/Nc1nc(N2CCCCC2)nc(N2CCCCC2)n1 was read as Vaccinia mCherry -10%, HCMV inh -19, HCV inhibitor 3%, Vaccinia Venus -1% and FMDV antiviral -7%.
Screening CCN(CC)CCn1c(=N)n(CC(O)c2ccc(OC)c(OC)c2)c2ccccc21 (configuration not stated) returned HCMV inh 6, HCV inhibitor -12% and FMDV antiviral -17%.
`CC(=O)N1CCc2c(sc3c2c(=O)n(-c2ccc(C)cc2)c(=O)n3Cc2ccccc2C)C1` gave Vaccinia mCherry -1%, HCMV inh -26, Vaccinia Venus -12% and FMDV antiviral -13%.
Cc1ccc(-n2c(=O)c3c(c4cc(C)ccc4n3C)n(CC(=O)N3CCCC3)c2=O)cc1 was read as Vaccinia mCherry -15%, HCMV inh 11, Vaccinia Venus -12% and FMDV antiviral -13%.
CCOC(=O)c1c(C)oc2c(F)c(F)c(F)c(F)c2c1=O was read as HCMV inh -104*, HCV inhibitor 10µM*, Vaccinia Venus -29% and FMDV antiviral 11µM*.
CC(=O)Nc1ccc(-c2nccc3[nH]nc(-c4cccc(C(F)(F)F)c4)c23)cc1 was read as HCMV inh -102*.
Screening C[n+]1c(-c2ccccc2)cc2c(=Cc3ccc([N+](=O)[O-])cc3)c3ccccc3n21 returned Vaccinia mCherry inactive, HCMV inh -101*, HCV inhibitor inconclusive, Vaccinia Venus 233% and FMDV antiviral inconclusive.
COC(=O)c1c(NC(=O)COC(=O)c2ccc(O)cc2)sc2c1CCCCC2 was read as Vaccinia mCherry inconclusive, HCMV inh 14, HCV inhibitor 3.2µM*, Vaccinia Venus -9% and FMDV antiviral -20%.
`Clc1ccc(OCc2nnc(SCc3nc4ccccc4[nH]3)n2Cc2ccco2)cc1` gave HCMV inh -80*, HCV inhibitor 10µM* and FMDV antiviral inconclusive.
C=C(C)COc1ccc(-c2[nH]ncc2-c2ccc(OC)cc2)c(O)c1 was read as HCMV inh -70*, HCV inhibitor -14% and FMDV antiviral -13%.
COc1cccc(CNC(=O)CCc2c(C)nc3c4c(C)cc(C)nc4nn3c2C)c1 was read as Vaccinia mCherry inactive, HCMV inh 66, Vaccinia Venus -16% and FMDV antiviral -12%.
Screening O=S1(=O)c2ccccc2N(Cc2ccccc2F)c2ccccc21 returned Vaccinia mCherry -8%, HCMV inh -6, Vaccinia Venus -15% and FMDV antiviral -29%.
COc1cccc(-c2nc(N3CCN(C)CC3)c3ccccc3n2)c1 was read as FMDV antiviral 1%.
For CCOC(=O)CCCNC(=O)N[C@H]1CC[C@@]23CCCN2C(=O)CCC[C@H]3C1Cc1ccccc1 (some centres not stated) the results were HCMV inh -5.
CCC(C)NC(=O)CSc1nc2cc(S(=O)(=O)N3CCOCC3)ccc2n1CC (configuration not stated) was read as Vaccinia mCherry -16%, HCMV inh 34, HCV inhibitor 15%, Vaccinia Venus -15% and FMDV antiviral -8%.
Screening COc1cc(C(C(=O)NC2CCCCC2)N(C(=O)Cc2c[nH]c3ccccc23)c2ccccc2C)cc(OC)c1OC (configuration not stated) returned Vaccinia mCherry -10%, HCMV inh 70, HCV inhibitor 18%, Vaccinia Venus -8% and FMDV antiviral -13%.
`CCOC(=O)C1C(C(=O)Nc2cccc(C(F)(F)F)c2)C1C(=O)NC(C)C` (configuration not stated) gave Vaccinia mCherry inactive, HCMV inh -18, HCV inhibitor 6%, Vaccinia Venus -4% and FMDV antiviral 32µM*.
For CN(C)CCC1(C2=CCCC2)CC/C(=C/c2ccc(Cl)cc2)C1=O (configuration not stated) the results were Vaccinia mCherry inconclusive, HCMV inh -86*, HCV inhibitor inconclusive, Vaccinia Venus 11µM* and FMDV antiviral -22%.
`COc1ccc2c(c1)OC(C)CN(CCC(=O)NCC1OCCc3ccccc31)C2` (configuration not stated) gave Vaccinia mCherry -15%, Vaccinia Venus -7% and FMDV antiviral -5%.
Screening CCn1cc(C(=O)N[C@@H](CCSC)C(=O)NCCCN2CCOCC2)c(=O)c2cc3c(cc21)OCO3 returned HCMV inh -15, HCV inhibitor 14% and FMDV antiviral 2%.
`COc1ccc(C2Nc3ccccc3C(=O)N2Cc2ccccc2)cc1COc1ccc([N+](=O)[O-])c(C)c1` (configuration not stated) gave Vaccinia mCherry 40% and Vaccinia Venus 4%.
`Cn1nnnc1SCCCNCc1cc(Br)ccc1OCc1ccccc1F` gave Vaccinia mCherry -17%, HCMV inh inconclusive, Vaccinia Venus -18% and FMDV antiviral inconclusive.
For COc1ccc(Nc2nc(N3CCCCC3)nc(N3CCCCC3)n2)c(OC)c1 the results were HCMV inh -16, HCV inhibitor 13% and FMDV antiviral -23%.
`COc1cc(/C=C2\C(=O)ON=C2c2ccccc2)cc(Br)c1O` gave Vaccinia mCherry 4%, HCMV inh 16, HCV inhibitor -19%, Vaccinia Venus 51% and FMDV antiviral 10µM*.
Cc1cc(-c2ccccc2)nc(N/N=C/c2ccc(O)cc2O)n1 was read as Vaccinia mCherry inconclusive, HCMV inh -17, HCV inhibitor 10µM*, Vaccinia Venus inconclusive and FMDV antiviral -11%.
CCOC(=O)c1c(NC(=O)CSc2nnc(C)s2)sc2c1CCC(C)C2 (configuration not stated) was read as HCMV inh -12, HCV inhibitor 11µM*, Vaccinia Venus inconclusive and FMDV antiviral -22%.
COc1ccc(Cc2nnc(Nc3ccccc3OC)[nH]c2=O)cc1 was read as Vaccinia mCherry inactive, HCMV inh -24, HCV inhibitor 2.8µM*, Vaccinia Venus -16% and FMDV antiviral 2%.

Bioassay records deposited in PubChem BioAssay by National Center for Advancing Translational Sciences (NCATS).
